# Screening results as filed in PubChem.
# MLL CXXC-DNA inh: blocks binding of human MLL CXXC domain to DNA. Q03164. MLL-CXXC / FITC-HOXA9 DNA fluorescence polarization. Potency, µM (top dose mostly 115 µM), inactives show at the top dose activity change, negative = inhibition, hits mostly inhibitors. 290,000 tested, 0.037% active. AID 2662; active = well fitted inhibition curve with a large enough effect in the polarisation, with a control signal flat, not every such curve was filed as active; inconclusive = small, poorly fitted or top-dose-only effect, or effect the other way, or a change in a side signal; inactive = no such curve, though single readings can be large or run the other way; the % refers to the polarisation; note: potency is the fitted concentration of half-maximal effect
#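 Steps: dispense CXXC domain solution (7 uM) → pin compounds or unlabeled HOX-A9 DNA control → 5 min ambient → add FLSN-HOX-A9 solution (50 nM) → spin → 30 min ambient → fluorescence polarization. Tris pH 7.5/NaCl/DTT/BSA buffer.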
# Menin-MLL TR inh: inhibitors of human menin-MLL interaction, mutant MLL peptide; Potency, µM (series often up to 61.6 µM), for the others: top-dose FP activity change, negative = inhibition, hits mostly inhibitors; Menin + Texas Red MLL mutant peptide, fluorescence polarization; AID 1768; 270,000 tested, 0.23% active; active = well fitted inhibition curve with a large enough effect in the polarisation, with a control signal flat, not every such curve was filed as active; inconclusive = small, poorly fitted or top-dose-only effect, or effect the other way, or a change in a side signal; inactive = no such curve, though single readings can be large or run the other way; the % refers to the polarisation; note: potency is the fitted concentration of half-maximal effect; % of control where 0% means no effect
# RGS12 GoLoco inh: blocks human Gai1 binding to RGS12 GoLoco peptide, red readout; P63096; Gai1:RGS12 GoLoco peptide FP, rhodamine, 10 min; Potency, µM (series often up to 61.6 µM), without a hit: at the highest dose activity, negative = inhibition, hits mostly inhibitors; 230,000 tested, 0.44% active; AID 880; active = well fitted inhibition curve with a large enough effect, not every such curve was filed as active; inactive = no such curve, though single readings can be large or run the other way; note: potency is the fitted concentration of half-maximal effect; % is set by controls: 0 for no effect and ±100 for the full control effect; nearly all actives have a fitted effect of over 30% in size
# Target sequence (P63096 whole entry, looked up): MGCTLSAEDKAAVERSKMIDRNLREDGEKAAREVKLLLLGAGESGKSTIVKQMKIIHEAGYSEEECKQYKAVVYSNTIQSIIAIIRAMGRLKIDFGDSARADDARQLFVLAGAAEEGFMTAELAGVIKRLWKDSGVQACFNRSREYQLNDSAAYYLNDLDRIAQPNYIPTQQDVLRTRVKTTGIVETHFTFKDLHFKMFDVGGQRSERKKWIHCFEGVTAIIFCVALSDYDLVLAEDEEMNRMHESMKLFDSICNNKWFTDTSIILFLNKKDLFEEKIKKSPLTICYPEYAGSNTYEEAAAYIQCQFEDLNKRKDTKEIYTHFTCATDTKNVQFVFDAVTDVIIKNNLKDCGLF
# ERG-DNA inh: ERG Ets/DNA interaction inhibition; fluorescence polarization, His-ERG Ets domain / labelled DNA; Potency, µM (titrated, usually from 76.9 µM), inactives show top-dose FP activity, negative = inhibition, usual class: inhibitors; 370,000 tested, 0.028% active; AID 624246; active = well fitted inhibition curve with a large enough effect in the polarisation, with a control signal flat; inconclusive = small, poorly fitted or top-dose-only effect, or effect the other way, or a change in a side signal; inactive = no such curve, though single readings can be large or run the other way; the % refers to the polarisation;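 note: polarization taken with two DNA probes labelled with fluorescein and Texas red; potency is the fitted concentration of half-maximal effect; % of control where 0% means no effect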
#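 His-tagged ERG Ets domain (1 uM in the protein solution; 300mM KCl, 50mM Tris-HCl, 1mM EDTA, 1mM DTT, pH 7.5) received compound, then a probe mix of 5 nM fluorescein-DNA and 100nM Texas-615-DNA. Fluorescence polarization was read for both dyes.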
# Menin MLL FP FL: displaces fluorescein MLL peptide from human menin. 290,000 tested, under 10 active. Fluorescence polarization, fluorescein-MLL peptide displacement from menin. FP activity change, % at 61.4 µM; active = well fitted curve in the direction sought with a large enough effect in the polarisation, not every such curve was filed as active; inconclusive = small, poorly fitted or top-dose-only effect, or effect the other way, or a change in a side signal; inactive = no such curve, though single readings can be large or run the other way; the % refers to the polarisation; note: % of control where 0% means no effect
# An asterisk follows results filed as active; ? = inconclusive; nt = no result given; ! = a repeat was not active; [ ] = another dose, or the depositor's remark. This excerpt belongs to a sample that is enriched for hits.
SMILES,MLL CXXC-DNA inh,Menin-MLL TR inh,RGS12 GoLoco inh,ERG-DNA inh,Menin MLL FP FL
CC(=O)N[C@@H](CC(=O)O)C(=O)O,nt,25.0%[24.8 µM],0.0%[21.6 µM],28.2µM*,-1.6[24.8 µM]
COc1cc(OC)cc(C(=O)OCC(=O)Nc2ccc(N3CCCCC3)cc2)c1,10.1%,2.1%,17.8µM*,-1.2%,0.0
CC(C)N1CC2=C(OC(N)=C(C#N)C2c2cccnc2)/C(=C/c2cccnc2)C1 (centres undefined),-22.0%,25.1µM*,-96.3%,-22.9%,-10.4
O=C(O)c1cc2c(s1)-c1ccccc1CC2,11.4%,-5.3%,9.3%,15.8µM*,3.0
O=C(O)c1cccc([N+](=O)[O-])c1,nt,nt,0.398µM*,nt,nt
CCn1c(=O)cc(OCC(=O)N(C)c2cc(Cl)ccc2C)c2ccccc21,nt,nt,nt,-1.0%,nt
Cc1cccc(N=Nc2c(C)c(C#N)c(O)[nH]c2=O)c1,?,15.9%,5.01µM*,0.5%,?
CCCCCCCCCCCCC/C=C/[C@@H](O)[C@@H](N)COP(=O)(O)O,nt,-2.2%,22.4µM*!,nt,0.6
COc1ccc2nc(C)cc(N/N=C/c3cccc(OC)c3O)c2c1,?,-29.3%,nt,15.5%,-14.6
Cc1cccc(-c2noc(CN(C(=O)COc3ccc(Br)cc3C)C(C)C)n2)c1,nt,nt,nt,9.8%,nt
Cc1nn(-c2ccc(S(=O)(=O)O)cc2)c(O)c1N=Nc1ccc(-c2ccc(N=Nc3ccc4c(S(=O)(=O)O)cc(S(=O)(=O)O)c(N)c4c3O)c(O)c2)cc1O.[Cu].[Cu],nt,nt,3.16µM*,nt,nt
O=c1c2ccccc2sn1-c1ccc(F)cc1,nt,nt,nt,3.7%,nt
COc1cc2ccc(=O)oc2cc1OCC(O)C(C)(C)O (centres undefined),9.8%,nt,5.0%,1.9%,3.4
CN1CCC(=C2c3ccccc3Sc3ccccc32)CC1,9.6%,-18.0%,17.8µM*!,11.8%,-1.8
Cc1ccc(NC(=O)c2c(C)oc3ccc(O)c(CN4CCCCCC4)c23)c(C)c1,nt,nt,nt,0.6%,nt
COC(=O)c1ccc(NC(=S)NC(=O)c2cc(-c3ccccc3)nc3ccccc23)cc1,19.3%,12.6µM*,14.2%,-1.2%,1.3
CC1=NN(c2cccc(F)c2)C(=O)/C1=C/c1ccc(N(C)C)cc1,?,22.4µM*,nt,0.2%,-14.1
O=C(O)c1cc2c(s1)-c1ccccc1OC2,-2.0%,14.9%,-15.9%,1.7%,-1.7
CC(=O)N[C@@H](CCC(=O)O)C(=O)O,?,-2.6%,nt,nt,-4.0
O=C(O)c1cccc(-n2cccc2/C=C2/NC(=O)N(c3ccc(Cl)cc3)C2=O)c1,-7.3%,?,-7.6%,-15.6%,?
COc1ccc(/C=N/Nc2cc(C)nc3ccc(Br)cc23)cc1,-9.6%,15.8µM*,nt,11.9%,-22.4
CN(C)CCN(Cc1ccc(Cl)cc1)c1ccccn1,11.9%,-5.7%,-4.5%,17.7%,-3.7
CCCCC(=O)OCC(=O)[C@]1(O)Cc2c(O)c3c(c(O)c2[C@H](OC2CC(NC(=O)C(F)(F)F)C(O)C(C)O2)C1)C(=O)c1c(OC)cccc1C3=O (some centres undefined),-3.0%,28.2µM*,3.4%,nt,-19.3
CN(C)c1ccc(C(=C2C=CC(=[N+](C)C)C=C2)c2ccccc2)cc1,7.2%,?,14.1µM*!,nt,-1.4
Nc1c(CO)nnn1-c1ccccc1,-8.6%,-0.7%,3.16µM*,-1.6%,1.5
SMILES,MLL CXXC-DNA inh,Menin-MLL TR inh,RGS12 GoLoco inh,ERG-DNA inh,Menin MLL FP FL
Cc1cccc(N(C)S(=O)(=O)c2nnc(NC(=O)C(C)Oc3ccccc3)s2)c1 (centres undefined),nt,nt,nt,-1.0%,nt
O=S(=O)(O)C(c1ccccc1)[C@@H](O)c1ccccc1 (some centres undefined),nt,nt,-1.1%[14.2 µM],nt,nt
CN1CC(O)C2=CC(=O)C(=O)C=C21 (centres undefined),nt,nt,3.55µM*,nt,nt
C[C@@]12C[C@H](O)C3[C@H](CCC4=CC(=O)CC[C@]43C)[C@H]1CC[C@@H]2c1csc(N)n1 (some centres undefined),nt,nt,4.4%[14.2 µM],nt,nt
CCCCC[n+]1cccc2c3ccccc3ccc21,-1.3%,?,15.8µM*,-6.7%,?
CCSc1ccc2cc(OC)ccc2[n+]1CC,2.7%,-22.1%,2.51µM*,0.8%,-3.4
CC[N+]1(CC(O)COC2CC(C)CC(C)(C)C2)CCOCC1 (centres undefined),-3.8%,nt,5.62µM*,0.7%,0.8
CN(C)c1ccc(C(=C2C=CC(=[N+](C)C)C=C2)c2ccc(N(C)C)cc2)cc1,8.0%,?,-43.2%,nt,?
Cc1nnc(Sc2cc(NCCCO)c([N+](=O)[O-])c3nonc23)s1,-1.8%,?,7.94µM*,6.9%,-4.5
C[C@H](N)C(=O)NCC(=O)N[C@H]1CSSC[C@@H](C(=O)O)NC(=O)[C@H](CO)NC(=O)[C@H]([C@@H](C)O)NC(=O)[C@H](Cc2ccccc2)NC(=O)[C@H]([C@@H](C)O)NC(=O)[C@H](CCCCN)NC(=O)[C@H](Cc2c[nH]c3ccccc23)NC(=O)[C@H](Cc2ccccc2)NC(=O)[C@H](Cc2ccccc2)NC(=O)[C@H](CC(N)=O)NC(=O)[C@H](CCCCN)NC1=O,nt,-24.0%,nt,nt,nt
O=C(Nc1nc2ccccc2s1)c1cc(-c2ccco2)nc2ccccc12,24.1%,-1.6%,-2.5%,6.3%,6.2
CC(=O)c1cccc([N+](=O)[O-])c1,nt,nt,8.7%,5.3%,nt
C[N+]1(CC(=O)OC2CCCCCCCCCCC2)CCCC1,17.5%,-9.3%,-36.3%,4.9%,-3.2
C=CCOC(=O)NC(c1ccc(F)c(F)c1)C(C(=O)CCl)C(=O)OC (centres undefined),nt,7.9%,-5.3%,nt,-1.8
CC(=O)N1CCN(c2ccc(NCc3ccc(C)s3)cc2)CC1,0.5%,-4.1%[11.7 µM],-23.1%,-1.9%,0.2
NS(=O)(=O)c1cccc(NS(=O)(=O)c2ccc(/C=C/C(=O)OCC(=O)c3ccc(Br)cc3)cc2)c1,-12.7%,28.2µM*,11.1%,9.6%,0.2
Nc1nc(N2CCOCC2)cc(=O)[nH]1,-16.4%,-17.8%,20µM*,-4.8%,?
CC1=C(O)C(=O)C(C2=C(O)C(=O)C(C)=C(O)C2=O)=C(O)C1=O,nt,nt,nt,-4.2%,nt
CCCCC1=CC2=C(OC(C)=O)C(=O)C(C)(OC(=O)c3ccc(Cl)nc3)C(=O)C2=CO1 (centres undefined),nt,-9.2%,3.9%,nt,3.4
COc1ccc(N2CCN(C(=O)c3cc(=O)c4cc(C)cc(C)c4o3)CC2)cc1,16.8%,11.2µM*,nt,1.8%,-12.5
O=c1c(O)cccc2cc(O)c(O)c(O)c12,?,?,3.98µM*!,5.3%,-2.9
CCc1ccc(/C=C/c2c[nH]c3ccccc23)[n+](CC)c1,7.0%,2.8%,6.31µM*,-0.5%,?
CC(C)c1ccc(S(=O)(=O)NCc2nc3cccnc3n2Cc2ccc(F)cc2)cc1,nt,nt,nt,0.9%,nt
Cc1cc(O)c2c(c1O)C(=O)c1c(O)cc(C)c(O)c1C2=O,nt,-9.3%,1.6%,nt,?
COc1ccc(C2CC(=O)Nc3c2c(C)nn3-c2nncc(-c3ccc(C)cc3)n2)c(OC)c1OC (centres undefined),nt,nt,nt,5.2%,nt
COC(=O)C1CSc2[nH]c(=O)sc2C1c1ccc(O)c(OC)c1 (centres undefined),10.2%,2.2%,20µM*,9.7%,0.7
